“And” between values parts separate entries of the source, which are not always exact repeats. Identical values can stand only once. Records with an inconclusive call do not appear. More than one record can exist for a structure, and the calls need not agree. The source made the active and inactive calls. The calls were made as follows: active = hit-call score of the fitted dose curve at least 0.9, where 1 is the maximum; inconclusive = response in the unintended direction; inactive = score below 0.9.
Target: Cellular tumor antigen p53 (Homo sapiens) (UniProt P04637)
Experiment: TOX21_p53_BLA_p4_ratio: Tox21 HCT-116 p53 Agonism Beta-lactamase Assay, Ratio, Phase 4 (AID 2283601)
Outline: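 Signal is the blue/green (460nm/530nm) ratio of cleaved versus uncleaved CCF4-AM substrate, read after 2 h substrate loading. Cells were HCT116 carrying the p53-responsive beta-lactamase reporter, dosed 16 h at 37C, 5% CO2; CellTiter-Glo measured in parallel.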

Chain of Cellular tumor antigen p53 (Homo sapiens) (P04637 whole entry, looked up): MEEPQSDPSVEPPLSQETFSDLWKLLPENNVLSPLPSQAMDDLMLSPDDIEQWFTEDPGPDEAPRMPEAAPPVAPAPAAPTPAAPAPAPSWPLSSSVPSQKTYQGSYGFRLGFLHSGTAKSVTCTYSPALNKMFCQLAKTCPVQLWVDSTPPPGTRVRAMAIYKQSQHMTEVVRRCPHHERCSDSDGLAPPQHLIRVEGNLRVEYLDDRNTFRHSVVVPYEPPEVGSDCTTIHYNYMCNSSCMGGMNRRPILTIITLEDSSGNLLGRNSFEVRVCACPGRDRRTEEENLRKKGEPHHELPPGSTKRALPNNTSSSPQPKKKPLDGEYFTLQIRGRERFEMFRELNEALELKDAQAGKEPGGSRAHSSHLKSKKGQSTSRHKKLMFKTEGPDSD

Structure (SMILES) | AC50 | outcome
Nc1nc(N)c2nc(CNc3ccc(C(=O)N[C@@H](CCC(=O)O)C(=O)O)cc3)cnc2n1 | 0.0582 µM (active) | inactive
O=C(O)Cc1ccccc1Nc1c(Cl)cccc1Cl | 71.7 µM (active) | inactive
CC1(C)CC(N=C=O)CC(C)(CN=C=O)C1 (stereo not given) |  | inactive
CC(C)c1ccc(C(=O)N=C(N)N)cc1S(C)(=O)=O |  | inactive
Cc1ccc(C(C)C)c(O)c1 | 86.6 µM (active) | inactive
O=c1[nH]cc(F)c(=O)[nH]1 | 3.73 µM (active) and 4.64 µM (active) and 5.42 µM (active) | 
Cc1oc(-c2ccccc2)nc1CCOc1cccc2c1ccn2CCC(=O)O |  | inactive
Cc1c(C(=O)O)c(O)cc2c1C(=O)c1c(O)c([C@@H]3O[C@H](CO)[C@@H](O)[C@H](O)[C@H]3O)c(O)c(O)c1C2=O |  | inactive
CCOc1ccc2c(c1)C(C)=CC(C)(C)N2 | 76.6 µM (active) | inactive
COc1cc(C=O)ccc1O |  | inactive
CCCCCCOCCO |  | inactive
COc1ccc2c(c1)c(CC(=O)O)c(C)n2C(=O)c1ccc(Cl)cc1 |  | inactive
COCCOCCOC |  | inactive
CNC(=O)[C@H]1O[C@@H](n2cnc3c(NCc4cc(Cl)ccc4OCc4cc(C)no4)ncnc32)[C@H](O)[C@@H]1N |  | inactive
COC(=O)c1ccc(O)cc1 |  | inactive
CC(=O)OC/C=C(\C)CCC=C(C)C |  | inactive
CN[C@H]1CC[C@@H](c2ccc(Cl)c(Cl)c2)c2ccc(S(N)(=O)=O)cc21 | 86.1 µM (active) | 
Cc1ccc(N(C)C)cc1 |  | inactive
c1cc(-c2ccncc2)ccn1 |  | inactive
O=C(N[C@@H](Cc1ccccc1)[C@@H](O)C(=O)N1C[C@@H](O)[C@@H](O)C1)c1cc2cc(Cl)ccc2[nH]1 |  | inactive
COc1cc(/C=C/C(=O)CC(=O)/C=C/c2ccc(O)c(OC)c2)ccc1O | 14 µM (active) and 36.5 µM (active) and 7.12 µM (active) | 
O=c1c(O)c(-c2ccc(O)c(O)c2)oc2cc(O)cc(O)c12 | 22.8 µM (active) [middle of 4 runs] | 
CCCCCCCCCCO |  | inactive
Cc1ccc(C)c(C)c1 |  | inactive
CC1=C(/C=C/C(C)=C/C=C/C(C)=C/CO)C(C)(C)CCC1 |  | inactive
CCOC(=O)CCC(=O)OCC |  | inactive
Clc1cc(Cl)c(Cl)cc1Cl |  | inactive
CCCCCCCCCCCC(=O)OC |  | inactive
CNCc1cc(F)ccc1Oc1ccc(Cl)c(Cl)c1 | 64.4 µM (active) | 

Test system: not listed separately
Experiment: Tanguay_ZF_120hpf_MORT_legacy: (Legacy) Oregon State University Tanguay Lab 120 Hour Post-fertilization zebrafish Assay for Mortality (AID 2283633);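 as to AC50: fitted as increase in binary mortality versus DMSO negative control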
Outline: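 Dechorionated Tropical 5D wild-type zebrafish embryos, one per well from 6 hpf, were statically exposed at 28C in the dark until 120 hpf (0.64% DMSO final). Mortality was scored as present/absent by brightfield microscopy, fitted positively versus DMSO.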

Structure (SMILES) | outcome | AC50
Nc1nc(N)c2nc(CNc3ccc(C(=O)N[C@@H](CCC(=O)O)C(=O)O)cc3)cnc2n1 | inactive | 
O=C(O)Cc1ccccc1Nc1c(Cl)cccc1Cl |  | 30.6 µM (active)
CC1(C)CC(N=C=O)CC(C)(CN=C=O)C1 (stereo not given) | inactive | 
CC(C)c1ccc(C(=O)N=C(N)N)cc1S(C)(=O)=O | inactive | 
Cc1ccc(C(C)C)c(O)c1 | inactive | 
Cc1oc(-c2ccccc2)nc1CCOc1cccc2c1ccn2CCC(=O)O | inactive | 
Cc1c(C(=O)O)c(O)cc2c1C(=O)c1c(O)c([C@@H]3O[C@H](CO)[C@@H](O)[C@H](O)[C@H]3O)c(O)c(O)c1C2=O | inactive | 
CCOc1ccc2c(c1)C(C)=CC(C)(C)N2 | inactive | 
COc1cc(C=O)ccc1O | inactive | 
CCCCCCOCCO | inactive | 
COc1ccc2c(c1)c(CC(=O)O)c(C)n2C(=O)c1ccc(Cl)cc1 | inactive | 
COCCOCCOC | inactive | 
CNC(=O)[C@H]1O[C@@H](n2cnc3c(NCc4cc(Cl)ccc4OCc4cc(C)no4)ncnc32)[C@H](O)[C@@H]1N | inactive | 
COC(=O)c1ccc(O)cc1 | inactive | 
CC(=O)OC/C=C(\C)CCC=C(C)C | inactive | 
CN[C@H]1CC[C@@H](c2ccc(Cl)c(Cl)c2)c2ccc(S(N)(=O)=O)cc21 | inactive | 
Cc1ccc(N(C)C)cc1 | inactive | 
c1cc(-c2ccncc2)ccn1 | inactive | 
O=C(N[C@@H](Cc1ccccc1)[C@@H](O)C(=O)N1C[C@@H](O)[C@@H](O)C1)c1cc2cc(Cl)ccc2[nH]1 | inactive | 
O=c1c(O)c(-c2ccc(O)c(O)c2)oc2cc(O)cc(O)c12 | inactive | 
CCCCCCCCCCO | inactive | 
Cc1ccc(C)c(C)c1 | inactive | 
CC1=C(/C=C/C(C)=C/C=C/C(C)=C/CO)C(C)(C)CCC1 | inactive | 
CCOC(=O)CCC(=O)OCC | inactive | 
Clc1cc(Cl)c(Cl)cc1Cl | inactive | 
CCCCCCCCCCCC(=O)OC | inactive | 
CNCc1cc(F)ccc1Oc1ccc(Cl)c(Cl)c1 | inactive | 

Test system: not listed separately
Experiment: Tanguay_ZF_120hpf_YSE_legacy: (Legacy) Oregon State University Tanguay Lab 120 Hour Post-fertilization zebrafish Assay for Yolk Sac Edema (AID 2283634);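 as to AC50: actives raise the incidence of yolk sac edema above the DMSO baseline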
Outline: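 Tropical 5D wild-type embryos, dechorionated with pronase at 4 hpf, were exposed singly from 6 hpf to 120 hpf under static, sealed, dark conditions at 28C with 0.64% DMSO final. Yolk sac edema was scored present/absent by brightfield microscopy.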

Structure (SMILES) | outcome | AC50
Nc1nc(N)c2nc(CNc3ccc(C(=O)N[C@@H](CCC(=O)O)C(=O)O)cc3)cnc2n1 | inactive | 
O=C(O)Cc1ccccc1Nc1c(Cl)cccc1Cl | inactive | 
CC1(C)CC(N=C=O)CC(C)(CN=C=O)C1 (stereo not given) | inactive | 
CC(C)c1ccc(C(=O)N=C(N)N)cc1S(C)(=O)=O | inactive | 
Cc1ccc(C(C)C)c(O)c1 | inactive | 
Cc1oc(-c2ccccc2)nc1CCOc1cccc2c1ccn2CCC(=O)O | inactive | 
Cc1c(C(=O)O)c(O)cc2c1C(=O)c1c(O)c([C@@H]3O[C@H](CO)[C@@H](O)[C@H](O)[C@H]3O)c(O)c(O)c1C2=O | inactive | 
CCOc1ccc2c(c1)C(C)=CC(C)(C)N2 | inactive | 
COc1cc(C=O)ccc1O |  | 43.3 µM (active)
CCCCCCOCCO | inactive | 
COCCOCCOC | inactive | 
CNC(=O)[C@H]1O[C@@H](n2cnc3c(NCc4cc(Cl)ccc4OCc4cc(C)no4)ncnc32)[C@H](O)[C@@H]1N | inactive | 
COC(=O)c1ccc(O)cc1 | inactive | 
CC(=O)OC/C=C(\C)CCC=C(C)C | inactive | 
CN[C@H]1CC[C@@H](c2ccc(Cl)c(Cl)c2)c2ccc(S(N)(=O)=O)cc21 | inactive | 
Cc1ccc(N(C)C)cc1 | inactive | 
c1cc(-c2ccncc2)ccn1 | inactive | 
O=C(N[C@@H](Cc1ccccc1)[C@@H](O)C(=O)N1C[C@@H](O)[C@@H](O)C1)c1cc2cc(Cl)ccc2[nH]1 | inactive | 
O=c1c(O)c(-c2ccc(O)c(O)c2)oc2cc(O)cc(O)c12 | inactive | 
CCCCCCCCCCO | inactive | 
Cc1ccc(C)c(C)c1 | inactive | 
CC1=C(/C=C/C(C)=C/C=C/C(C)=C/CO)C(C)(C)CCC1 | inactive | 
CCOC(=O)CCC(=O)OCC | inactive | 
CCCCCCCCCCCC(=O)OC | inactive | 
CNCc1cc(F)ccc1Oc1ccc(Cl)c(Cl)c1 | inactive | 

Reference: PubChem BioAssay (EPA / NIEHS)
